This is an account of results in PubChem BioAssay.

Unmarked numbers belong to inactive results. For some of these results: Entries with a potency or affinity are not part of this list. Activity calls are given as the source filed them. Unless noted, no rule for the calls is given here.

Assay [1] can be described thus: antimalarial activity against Dd2 strain (AID 2302;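 active = growth inhibition above 50% at the single 2 µM test dose, taken to imply half-maximal potency below 2 µM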;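 also: 0% = DMSO untreated growth and 100% = chloroquine plus artemisinin killed control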). The settings on record: P. falciparum Dd2 in RBCs, LDH growth readout, 72 h; at 2 µM; hits give high values.
Assay [2] in a line: human hepatoma cell viability loss – ATP luminescence, cytotoxicity control for P. falciparum antimalarial project, primary screen (AID 2303;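 active = inhibition above 50%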;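 also: 0% = DMSO wells and 100% = digitonin-killed cells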). The conditions noted are these: HepG2 viability, 24-48 h, at 10 µM, hits give high values.
Assay [3] concerns the target L-lactate dehydrogenase (Plasmodium falciparum (isolate CDC / Honduras)) (UniProt Q27743). The experiment in a line: PfLDH activity inhibition – cell lysate, 3D7 strain, counter-screen for P. falciparum growth inhibition project (AID 2304).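 Also: 0% = vehicle and 100% = reference inhibitor.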 The settings on record: P. falciparum 3D7 crude extract, LDH APAD/NBT absorbance; at 2 µM; hits give high values.
Assay [4] can be described thus: inhibition of 3D7 malaria parasite growth – strain 3D7 (AID 2306).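 Also: 0% = DMSO wells and 100% = chloroquine plus artemisinin control wells.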 The conditions noted are these: P. falciparum 3D7 erythrocytic growth, LDH absorbance, 72 h; at 2 µM; hits give high values.
Assay [5] deals with Calcium-dependent protein kinase 1 (Plasmodium falciparum (isolate 3D7)) (UniProt P62344). The experiment in a line: PfCDPK1 kinase inhibitors, biochemical, TCAMS library (AID 1159585; cut-off not given, nearly all actives have IC50 up to about 0.98 µM;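 also: inhibitors leave more ATP so luminescence rises with inhibition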). The settings on record: recombinant PfCDPK1, Kinase-Glo ATP depletion luminescence. (Kinase-Glo measures the ATP left after a reaction by luminescence.)
For assay [6], the target named is Plasmodium falciparum protein kinase 6 (PK6, PF3D7_1337100) (UniProt Q8IDW1). Put plainly: PfPK6 kinase inhibitors, biochemical, TCAMS library (AID 1159586). The settings on record: recombinant PfPK6, Kinase-Glo ATP depletion luminescence.
For assay [7], the target named is Protein kinase 7 (PK7), Plasmodium falciparum 3D7 (PF3D7_0213400) (UniProt Q7YTF7). Put plainly: inhibition of Plasmodium PK7 catalytic activity – biochemical, TCAMS antimalarial set, Kinase-Glo luminescence (AID 1159587). The settings on record: recombinant PfPK7, Kinase-Glo ATP depletion luminescence.
The target in assay [8] is Calcium-dependent protein kinase 4 (Plasmodium falciparum (isolate 3D7)) (UniProt Q8IBS5). The experiment in a line: PfCDPK4 kinase inhibitors, biochemical, TCAMS library (AID 1159588; cut-off not given, nearly all actives have IC50 up to about 0.91 µM). The conditions noted are these: recombinant PfCDPK4, Kinase-Glo ATP depletion luminescence.
Sequence of Calcium-dependent protein kinase 4 (Plasmodium falciparum (isolate 3D7)) (Q8IBS5 whole entry, looked up): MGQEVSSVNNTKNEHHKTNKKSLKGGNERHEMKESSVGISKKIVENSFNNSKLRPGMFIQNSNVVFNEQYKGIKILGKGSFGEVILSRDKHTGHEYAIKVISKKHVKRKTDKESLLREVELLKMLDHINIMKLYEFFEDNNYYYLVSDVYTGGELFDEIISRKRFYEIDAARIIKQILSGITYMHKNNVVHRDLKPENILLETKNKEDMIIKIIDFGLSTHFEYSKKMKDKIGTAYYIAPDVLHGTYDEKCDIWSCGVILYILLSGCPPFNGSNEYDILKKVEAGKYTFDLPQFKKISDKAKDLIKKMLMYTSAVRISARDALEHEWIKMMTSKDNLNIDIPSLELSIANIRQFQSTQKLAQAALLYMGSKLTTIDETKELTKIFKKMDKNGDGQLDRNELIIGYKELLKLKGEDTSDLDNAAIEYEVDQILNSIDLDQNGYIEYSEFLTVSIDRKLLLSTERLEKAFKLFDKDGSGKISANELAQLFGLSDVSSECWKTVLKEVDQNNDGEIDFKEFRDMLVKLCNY

Sequence of L-lactate dehydrogenase (Plasmodium falciparum (isolate CDC / Honduras)) (Q27743 whole entry, looked up): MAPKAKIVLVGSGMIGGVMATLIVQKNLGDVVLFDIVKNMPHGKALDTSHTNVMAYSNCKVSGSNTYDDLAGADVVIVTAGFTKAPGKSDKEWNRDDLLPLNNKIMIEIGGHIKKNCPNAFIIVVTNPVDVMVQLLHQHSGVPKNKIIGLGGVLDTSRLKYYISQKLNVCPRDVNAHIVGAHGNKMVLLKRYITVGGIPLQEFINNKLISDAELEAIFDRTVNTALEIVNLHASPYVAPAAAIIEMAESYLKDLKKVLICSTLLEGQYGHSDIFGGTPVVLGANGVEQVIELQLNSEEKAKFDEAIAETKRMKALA
Sequence of Protein kinase 7 (PK7), Plasmodium falciparum 3D7 (PF3D7_0213400) (Q7YTF7 1-343): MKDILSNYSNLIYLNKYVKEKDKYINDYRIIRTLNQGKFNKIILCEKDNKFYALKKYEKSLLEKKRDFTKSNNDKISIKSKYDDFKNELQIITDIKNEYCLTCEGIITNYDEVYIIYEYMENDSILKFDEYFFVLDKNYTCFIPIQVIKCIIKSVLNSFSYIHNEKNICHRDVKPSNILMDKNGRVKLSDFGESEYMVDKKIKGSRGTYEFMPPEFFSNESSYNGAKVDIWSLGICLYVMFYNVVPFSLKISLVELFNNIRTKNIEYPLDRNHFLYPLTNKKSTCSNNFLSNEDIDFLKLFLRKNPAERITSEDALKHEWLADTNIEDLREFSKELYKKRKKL
Sequence of Plasmodium falciparum protein kinase 6 (PK6, PF3D7_1337100) (Q8IDW1 1-305): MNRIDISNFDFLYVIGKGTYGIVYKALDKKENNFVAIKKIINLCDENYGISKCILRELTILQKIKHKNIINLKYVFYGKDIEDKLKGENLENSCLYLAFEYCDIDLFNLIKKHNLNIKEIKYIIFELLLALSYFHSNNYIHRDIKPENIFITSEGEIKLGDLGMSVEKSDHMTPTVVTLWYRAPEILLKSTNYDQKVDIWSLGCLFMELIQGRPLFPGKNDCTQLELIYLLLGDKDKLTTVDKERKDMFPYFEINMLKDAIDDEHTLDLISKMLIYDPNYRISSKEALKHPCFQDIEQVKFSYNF
Sequence of Calcium-dependent protein kinase 1 (Plasmodium falciparum (isolate 3D7)) (P62344 whole entry, looked up): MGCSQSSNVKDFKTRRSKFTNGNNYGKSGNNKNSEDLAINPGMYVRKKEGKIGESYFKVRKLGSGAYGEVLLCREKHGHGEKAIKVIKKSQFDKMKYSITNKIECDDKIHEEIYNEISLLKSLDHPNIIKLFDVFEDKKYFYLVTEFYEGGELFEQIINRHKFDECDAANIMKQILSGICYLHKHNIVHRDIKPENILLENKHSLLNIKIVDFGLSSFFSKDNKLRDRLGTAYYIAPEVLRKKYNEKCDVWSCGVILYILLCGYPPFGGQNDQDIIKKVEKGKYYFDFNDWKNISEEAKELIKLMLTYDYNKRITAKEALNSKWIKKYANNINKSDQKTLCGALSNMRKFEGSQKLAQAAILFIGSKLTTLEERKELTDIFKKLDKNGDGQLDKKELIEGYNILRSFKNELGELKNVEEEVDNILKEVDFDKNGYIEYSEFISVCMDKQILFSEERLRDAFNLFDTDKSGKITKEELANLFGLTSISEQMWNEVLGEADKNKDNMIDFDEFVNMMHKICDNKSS

Turning to `CCCCCN1CCCC(NS(=O)(=O)c2ccc(C(=O)Nc3cccc(C(F)(F)F)c3)cc2)C1` (stereo not given), the results for the growth inhibition in assay [1] and in assay [4] were 3% and 97% (active), respectively. The inhibition (in general, the drop in the measured response relative to a control, in per cent) is 30% in assay [2] and 5% in assay [3]. For the same molecule, the result in assay [5], in assay [6], in assay [7] and in assay [8] was inactive.
As to `Nc1nccc2ccc(-c3cccnc3)cc12`, the growth inhibition is 95% (active) in assay [1] and 97% (active) in assay [4]. Further, the inhibition was 9% in assay [2] and 2% in assay [3]. Also, the result in assay [5], in assay [6], in assay [7] and in assay [8] was inactive.
In the case of `COc1ccc(CNC2CCN(C)CC2)cc1-c1ccc(S(=O)(=O)NCc2ccccc2)cc1`, the growth inhibition is 99% (active) in assay [1] and 100% (active) in assay [4]. Also, the inhibition in assay [2] is 56% (active); in assay [3], 5%. For the same molecule, the result in assay [5], in assay [6], in assay [7] and in assay [8] was inactive.
Take `CCOc1c(C)cc(C(F)(F)F)cc1CNCCCNc1cc(=O)c2ccccc2[nH]1`: the growth inhibition in assay [1] is 1%; in assay [4] it was 97% (active). Also, the inhibition in assay [2] is -1%; in assay [3], -7%. Moreover, the result in assay [5], in assay [6], in assay [7] and in assay [8] was inactive.
For `COc1ccc2c(c1)OC(C)(C)CC2=NOS(=O)(=O)c1ccc(C)cc1`, the growth inhibition in assay [1] was 12%; in assay [4], 97% (active). In addition, the inhibition in assay [2] was 10%; in assay [3], 4%. In addition, the result in assay [5], in assay [6], in assay [7] and in assay [8] was inactive.
For `CN1C(C)(C)CC(NC(=O)c2ccc(-c3nc4ccc(Cl)cc4[nH]3)cc2)CC1(C)C`, the growth inhibition is 36% in assay [1] and 99% (active) in assay [4]. Besides, the inhibition in assay [2] is 23%; in assay [3], -3%. In addition, the result in assay [5], in assay [6], in assay [7] and in assay [8] was inactive.
Take `CS(=O)(=O)c1ccc(OCCCN(Cc2ccccc2C(F)(F)F)c2ccc(C#N)c(C(F)(F)F)c2)cc1`: the growth inhibition in assay [1] is 76% (active); in assay [4], 94% (active). Further, the inhibition in assay [2] is 4%; in assay [3], -5%. Moreover, the outcome in assay [5], in assay [6], in assay [7] and in assay [8] was inactive.
For `O=C(COc1ccc(Cl)c(Cl)c1)NCCCCCN1CCCN(C(=O)Nc2ccc(Cl)c(Cl)c2)CC1`, the figures for the growth inhibition in assay [1] and in assay [4] were 7% and 93% (active), respectively. The inhibition is 29% in assay [2] and 3% in assay [3]. Moreover, the result in assay [5], in assay [6], in assay [7] and in assay [8] was inactive.
For the molecule `COc1ccc(-c2nc(NC(=O)Cc3coc4cc(OC)ccc34)sc2C)cc1`, the growth inhibition is 77% (active) in assay [1] and 100% (active) in assay [4]. The inhibition is 9% in assay [2] and -2% in assay [3]. Moreover, the outcome in assay [5], in assay [6], in assay [7] and in assay [8] was inactive.
On to `CCCCCCOc1ccc(C(=O)NCCC2CCN(CCCCCNC(=O)C=Cc3ccc(Cl)c(Cl)c3)CC2)cc1`, for which the values for the growth inhibition in assay [1] and in assay [4] were 10% and 99% (active), respectively. The inhibition in assay [2] is 13%; in assay [3], 0%. Further, the result in assay [5], in assay [6], in assay [7] and in assay [8] was inactive.
As to `CCCCCCN1CCCN(Cc2cccc(C(=O)Nc3ccc(C(C)(C)C)cc3)c2)CC1`, the growth inhibition in assay [1] was 23%; in assay [4], 93% (active). The inhibition in assay [2] is 41%; in assay [3], 0%. For the same molecule, the result in assay [5], in assay [6], in assay [7] and in assay [8] was inactive.
For the molecule `N#Cc1cccc(NC(=O)Nc2cccc(OC3CCN(Cc4ccccc4)CC3)c2)c1`, the values for the growth inhibition in assay [1] and in assay [4] were 48% and 100% (active), respectively. Besides, the figures for the inhibition in assay [2] and in assay [3] were 5% and 1%, respectively. The outcome in assay [5], in assay [6], in assay [7] and in assay [8] was inactive.
With `Cc1cc(F)ccc1[C@H]1C[C@H](N2CCOCC2)CCN1C(=O)N(C)[C@@H](C)c1cc(C(F)(F)F)cc(C(F)(F)F)c1`, the growth inhibition in assay [1] was 99% (active); in assay [4] it was 100% (active). For the same molecule, the inhibition in assay [2] is 4%; in assay [3], 3%. The outcome in assay [5], in assay [6], in assay [7] and in assay [8] was inactive.
For the molecule `CC(C)(C)c1ccc(CNC(=O)/C=C/c2ccc(-c3nc4ccc(C(C)(C)C)cc4[nH]3)cc2)cc1`, the growth inhibition in assay [1] was 66% (active); in assay [4] it was 100% (active). Also, the inhibition in assay [2] is 35%; in assay [3], -2%. The result in assay [5], in assay [6], in assay [7] and in assay [8] was inactive.
For the molecule `O=C(Nc1ccc(OC2CCN(Cc3ccc(F)cc3)C2)cc1)c1cccs1` (stereo not given), the growth inhibition was 92% (active) in assay [1] and 94% (active) in assay [4]. Also, the values for the inhibition in assay [2] and in assay [3] were 2% and 4%, respectively. For the same molecule, the result in assay [5], in assay [6], in assay [7] and in assay [8] was inactive.
With `COc1ccc(CNCCCCCCNCCc2ccc(Cl)cc2)cc1OC`, the growth inhibition in assay [1] is 0%; in assay [4] it was 96% (active). For the same molecule, the inhibition in assay [2] was 21%; in assay [3], 0%. Besides, the result in assay [5], in assay [6], in assay [7] and in assay [8] was inactive.
With `COc1cccc(CCc2c(CCNCCCCCCNCCc3ccccc3)ccc(OC)c2OC)c1`, the values for the growth inhibition in assay [1] and in assay [4] were 69% (active) and 100% (active), respectively. Moreover, the inhibition was 100% (active) in assay [2] and 6% in assay [3]. In addition, the outcome in assay [5], in assay [6], in assay [7] and in assay [8] was inactive.
On to `CN(CCON1C(N)=NC(N)=NC1(C)C)c1ccccc1`, for which the growth inhibition in assay [1] was 93% (active); in assay [4] it was 97% (active). Also, the inhibition in assay [2] was 64% (active); in assay [3], 1%. The result in assay [5], in assay [6], in assay [7] and in assay [8] was inactive.
As to `O=c1ccc2ccc(F)c3c2n1CC3CN1CCC(NCc2cccc(-c3cccs3)c2)CC1` (stereo not given), the figures for the growth inhibition in assay [1] and in assay [4] were 75% (active) and 100% (active), respectively. The inhibition in assay [2] is 17%; in assay [3], 0%. In addition, the result in assay [5], in assay [6], in assay [7] and in assay [8] was inactive.
With `CCCCCCc1cc2cc(-c3csc(C=Cc4ccccc4)n3)c(=O)oc2cc1O`, the growth inhibition in assay [1] was 75% (active); in assay [4], 96% (active). The results for the inhibition in assay [2] and in assay [3] were 17% and 2%, respectively. Also, the result in assay [5], in assay [6], in assay [7] and in assay [8] was inactive.
